Screening results from PubChem.
Compounds with a hit are over-represented: about 3.1% of the library has one in this group of screens.
TDP1 inh – blocks human tyrosyl-DNA phosphodiesterase 1; Q9NUW8; recombinant TDP1, AlphaScreen DNA substrate cleavage; Potency, µM (titrated, usually from 130 µM), most hits filed as inhibitors; 350,000 tested, 0.28% active; further: nearly all actives have a fitted effect of over 40% in size
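Here, a 5' biotin and 3' phosphotyrosine-FITC DNA oligonucleotide reports Tdp1 activity: intact substrate bridges AlphaScreen beads, while cleavage leaves a 3' phosphate and drops signal. All incubations at room temperature.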
PLK1 PBD block – blocks phosphopeptide binding to human PLK1 polo-box domain. P53350. Plk1 PBD binding of FITC phosphopeptide, fluorescence polarization. Potency, µM, usual class: inhibitors. 360,000 tested, 2.8% active. AID 720504; further: series mostly up to about 57 µM; nearly all actives have a fitted effect of over 65% in size
Tb PFK block – T. brucei PFK enzyme inhibition; O15648; T. brucei PFK, ADP-Glo luminescence; Potency, µM (doses to about 57.5 µM), hits mostly inhibitors; 330,000 tested, 0.17% active; further: nearly all actives have a fitted effect of over 60% in size
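Compounds were pin-transferred as a titration series up to 57 uM into substrate buffer (0.5 mM F6P, 0.1 mM ATP, pH 8.0), then 1.25 nM PFK was added and reactions ran 45 min before ADP-Glo detection.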
S-ASM inh – blocks human secretory acid sphingomyelinase | placental ASM, HMU-PC fluorogenic substrate, 60 min | Potency, µM (highest dose often 57.5 µM), actives largely listed as inhibitors | 340,000 tested, 0.006% active | AID 504937
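Fluorogenic HMU-PC substrate (9 uM final) is turned over by placental ASM in 60 min at 37 C after a 10 min compound preincubation. Reaction ended by alkaline stop (pH 10), with fluorescence read at 386/447 nm.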
Pin1 inhibitor – inhibitors of human Pin1; Q13526; Pin1 FP peptide displacement, HiFluor488, 10 min; Potency, µM (doses to about 115 µM), usual class: inhibitors; 390,000 tested, 0.009% active; active means well fitted inhibition curve with a large enough effect in the polarisation, with a control signal flat, not every such curve was filed as active; inconclusive means small, poorly fitted or top-dose-only effect, or effect the other way, or a change in a side signal; inactive means no such curve, though single readings can be large or run the other way; the % refers to the polarisation
Target sequence (Q13526 whole entry, looked up): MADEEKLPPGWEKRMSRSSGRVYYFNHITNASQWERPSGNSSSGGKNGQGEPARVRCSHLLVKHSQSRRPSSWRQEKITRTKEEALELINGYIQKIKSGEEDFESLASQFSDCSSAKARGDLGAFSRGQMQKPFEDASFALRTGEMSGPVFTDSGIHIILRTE
VDR inhibitor – inhibitors of human vitamin D receptor; P11473; VDR-SRC2-3 peptide fluorescence polarization, 2 h; Potency, µM, hits mostly inhibitors; 400,000 tested, 0.93% active
Target sequence (P11473 whole entry, looked up): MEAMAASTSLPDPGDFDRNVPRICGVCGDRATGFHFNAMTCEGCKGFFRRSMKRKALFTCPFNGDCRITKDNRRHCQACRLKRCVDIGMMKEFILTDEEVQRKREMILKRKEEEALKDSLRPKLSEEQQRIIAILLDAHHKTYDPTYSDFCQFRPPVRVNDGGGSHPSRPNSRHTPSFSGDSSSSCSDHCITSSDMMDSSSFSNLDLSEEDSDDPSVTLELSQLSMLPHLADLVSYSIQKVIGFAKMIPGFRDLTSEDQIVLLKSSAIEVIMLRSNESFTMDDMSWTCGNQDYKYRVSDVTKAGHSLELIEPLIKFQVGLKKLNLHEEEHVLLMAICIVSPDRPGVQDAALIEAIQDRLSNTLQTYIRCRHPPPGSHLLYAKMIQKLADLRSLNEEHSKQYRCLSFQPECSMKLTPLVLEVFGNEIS
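Fluorescence polarization assay of small-molecule disruption of VDR binding to coregulator peptide SRC2-3. Compounds and controls pin-transferred, then read after 2 h incubation at ambient room temperature.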
Each line names hits and unclear results; the compound was inactive in the other large screens. Unless noted, the call rests on the fitted dose curve; in most records, active means well fitted curve in the direction sought with a large enough effect; inconclusive means small, poorly fitted or top-dose-only effect, or another doubt; inactive means no such curve, though single readings can be large; an effect the other way counts as inactive or inconclusive.

O=C(/C=C/c1ccc2c(c1)OCCO2)c1ccccc1	VDR inhibitor 50µM (no result: TDP1 inh)
COc1ccc(N=CC2=C(O)CC(c3ccccc3)CC2=O)c(OC)c1 (stereo unspecified)	PLK1 PBD block 21.2µM, VDR inhibitor inconclusive
COC(=O)c1c(C)c2c(c(C)c1O)OC(=O)c1c(C)c(Cl)c(O)c(Cl)c1O2	VDR inhibitor inconclusive (no result: PLK1 PBD block, Tb PFK block, S-ASM inh, Pin1 inhibitor)
O=C(/C=C/c1ccc[nH]1)c1ccccc1	PLK1 PBD block 30µM, VDR inhibitor 79µM
Nc1c(C(=O)O)ccc2c1C(=O)c1ccccc1C2=O	none
CCOc1cccc2sc(N3CCN(C(=O)c4ccc5c(c4)CCCC5)CC3)nc12	none (no result: PLK1 PBD block, Tb PFK block, S-ASM inh)
COC(=O)c1c(NC(=O)c2ccccc2)sc2c1CC(C)(C)OC2	none
Cc1cc(C)c(N(Cc2ccccc2)S(=O)(=O)c2ccc(OCCNC(=O)c3cc4ccccc4o3)cc2)c(C(=O)NO)c1	none (no result: PLK1 PBD block, Tb PFK block, S-ASM inh, Pin1 inhibitor)
Cc1cc(NC(=O)COC(=O)CC2CCCC2)c([N+](=O)[O-])cc1C	none
N=C(N)S/C=C\C(=O)O	VDR inhibitor 28µM (no result: PLK1 PBD block, Tb PFK block, S-ASM inh, Pin1 inhibitor)
Cc1c(C(=O)N2CCOCC2)c(S(=O)(=O)Nc2ccc(C(C)C)cc2)c(C)n1C	PLK1 PBD block 27µM, VDR inhibitor inconclusive
CCCC(=O)N1CCN(c2ccc(NC(=O)c3cccs3)cc2)CC1	PLK1 PBD block 24µM
CC(C)(C)NC(=O)NC(=O)CSc1ncc(C(F)(F)F)cc1Cl	PLK1 PBD block 30µM, VDR inhibitor inconclusive
COc1cc(O)c(C(=O)/C=C/c2ccccc2)c(OC)c1	VDR inhibitor 14µM
O=[S+]([O-])(c1ccc2c(c1)OCCO2)N1CCN([S+](=O)([O-])c2ccccc2Br)CC1	none (no result: TDP1 inh, PLK1 PBD block, Tb PFK block, S-ASM inh, VDR inhibitor)
O=C(C1=C(O)C(=O)N(c2nc3ccc(Cl)cc3s2)C1c1ccco1)c1ccco1 (stereo unspecified)	PLK1 PBD block 21µM, Pin1 inhibitor inconclusive, VDR inhibitor inconclusive
COc1ccc(CNC(=O)c2ccc3ccccc3n2)cc1	none (no result: TDP1 inh)
NS(=O)(=O)c1ccc(O)c(NC(=O)c2ccc([N+](=O)[O-])o2)c1	PLK1 PBD block 4.2µM, Tb PFK block inconclusive, VDR inhibitor inconclusive
CCOC(=O)c1c(N)sc(C(=O)N(CC)CC)c1C	none
NC(=O)COc1ccccc1	none (no result: TDP1 inh)
CC(Sc1nc(C(C)(C)C)cc(-c2ccccc2)c1C#N)C(=O)Nc1ccccc1 (stereo unspecified)	PLK1 PBD block 12µM, VDR inhibitor inconclusive
CCC(C)(C)c1ccc(CC(C)CN2C[C@@H](C)O[C@@H](C)C2)cc1 (stereo partly specified)	none (no result: TDP1 inh, PLK1 PBD block, Tb PFK block, S-ASM inh, Pin1 inhibitor)
O=C(O)Cc1ccc(S(=O)(=O)N2CCCC2)s1	TDP1 inh 10µM, PLK1 PBD block inconclusive
CC(C)[C@H](NC(=O)OC(C)(C)C)c1nnc(S(=O)(=O)Cc2c(F)cccc2Cl)o1	PLK1 PBD block 9.5µM, VDR inhibitor inconclusive
N#CC1=C2SCC(O)(c3ccccc3)N2C(=O)CC1c1cccs1 (stereo unspecified)	Pin1 inhibitor inconclusive
CCNc1nc2c(c(=O)n(C)c(=O)n2C)n1CCCc1ccccc1	PLK1 PBD block 3.4µM, VDR inhibitor inconclusive (no result: TDP1 inh)
CCOc1ccc2c(c1)c(=O)c(S(=O)(=O)c1ccc(Cl)cc1)cn2Cc1ccccc1C	none (no result: PLK1 PBD block, Tb PFK block, S-ASM inh)
Cc1ccc(C(c2nnnn2CC2CCCO2)N2CCN(C)CC2)cc1 (stereo unspecified)	none
O=C(O)C1CCN(Cc2oc(CO)cc(=O)c2O)C1 (stereo unspecified)	none (no result: TDP1 inh, Tb PFK block)
COc1ccc(CN(Cc2ccccc2)C(=O)c2ccccc2O)cc1	TDP1 inh 11µM (no result: PLK1 PBD block, Tb PFK block, S-ASM inh, VDR inhibitor)
CC1CCCCN1C(=O)Cn1cnc2cc([N+](=O)[O-])ccc2c1=O (stereo unspecified)	PLK1 PBD block 9.5µM, VDR inhibitor inconclusive
Cn1cncc1C#Cc1c(C=O)n(C)c2ccccc12	TDP1 inh 56µM
CC(C)CN1C(=O)c2ccc(C(=O)Nc3ccccc3C(=O)O)cc2C1=O	PLK1 PBD block 24µM, VDR inhibitor inconclusive (no result: TDP1 inh)
COc1ccc(N2C(=O)CC(Sc3nc4ccccc4s3)C2=O)cc1 (stereo unspecified)	none
CC(=O)OCC(=O)[C@@]1(O)CCC2C3C[C@H](C)C4=CC(=O)C=CC4(C)C3C(O)CC21C (stereo partly specified)	none (no result: PLK1 PBD block, Tb PFK block, S-ASM inh, Pin1 inhibitor)
CC1CCCC(NC(=O)COC(=O)c2ccc(N(C)C)cc2)C1C (stereo unspecified)	none
CCc1nn2c(-c3ccco3)ccnc2c1-c1ccc(F)cc1	none (no result: PLK1 PBD block, Tb PFK block, S-ASM inh)
Oc1c(C(c2ccccc2)N2CCN(c3cccc(Cl)c3)CC2)sc2nc(-c3ccco3)nn12 (stereo unspecified)	none (no result: PLK1 PBD block, Tb PFK block, S-ASM inh)
Cc1ccc(C(=O)Nc2ccc3c(c2)OCO3)o1	PLK1 PBD block 12µM
CN(C)C(=S)Nc1ccc2c(c1)OCO2	PLK1 PBD block 6.7µM
Cc1ccc(S(=O)(=O)N(C(=O)c2ccncc2)c2ccc(OC(=O)c3ccncc3)c3ccccc23)c(C)c1	PLK1 PBD block 13µM, Tb PFK block inconclusive
CC[C@H](C)[C@H](NC(=O)[C@H](Cc1ccc(O)cc1)NC(=O)[C@@H]1CCCN1C(=O)[C@H](CCCCN)NC(=O)[C@@H](N)CCCCN)C(=O)N[C@@H](CC(C)C)C(=O)O	none (no result: PLK1 PBD block, Tb PFK block, S-ASM inh, Pin1 inhibitor)
